Results taken from PubChem BioAssay (NCI).
This is part of a sample that, as a whole, favours compounds with a hit. Of some 83,000 tested, about 20% had one in any assay.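 Activity criterion: percent growth below 10, measured after cells in 96-well plates were exposed to a single compound concentration for 48 hours.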 Unmarked numbers belong to inactive results. The source made the active and inactive calls.

Each compound was assayed on MDA-MB-468 breast (assay: NCI-60 one-dose screen, 48 h (100 = growth as untreated, 0 = no growth, -100 = all killed)). Conditions: 10 µM unless noted.
For `CCSc1oc(C)nc1[P+](c1ccccc1)(c1ccccc1)c1ccccc1`, the growth was -20.3% (active). In the case of `Cc1sc2nc(NCc3ccccc3)[nH]c(=O)c2c1C`, the growth is reported as 23.7%. Work on `COc1cc(C2CC(c3ccc(C)cc3)=NN2C=O)ccc1Oc1ccnc2cc(Cl)ccc12` (stereo not drawn) yielded a growth of 58.4%. In the case of `COc1cc(/C=N/NC(=O)c2cnn3c2NC(c2ccccc2)C3)ccc1Oc1ccccc1` (stereo not drawn), the growth is reported as 6.71% (active). In the case of `CCOC(=O)/C(O)=C(\C=N\C(=S)Nc1ccc(Cl)c(Cl)c1)C(=O)OCC`, the growth is reported as 102%. `COc1ccc(-c2ccccc2)cc1C(=O)c1ccc(-c2ccccc2)cc1` showed a growth of 64.6%. `Cc1ccc(Cn2c(-c3nonc3N)nc3ccccc32)cc1` was tested, and the growth was 58.8%. `C=C(C)[C@@H]1CC[C@]2(C)[C@H](CC(=O)N[C@H]3[C@@H]4C[C@](C)(C(=O)OC)CC[C@]4(C)CC[C@]32C)[C@@]1(C)CCC#N` gave a growth of 83.3%. For `CN(CCn1sc(=O)n(Cc2ccccc2)c1=O)Cc1ccc2c(Cl)cc(Cl)c(O)c2n1`, the growth was 42.4%. For `Cc1cc(C)cc(OCC(=O)O)c1`, the growth was 131%. For `CCCCNC(=O)Oc1ccc(/C(=C(/C)Cc2ccc(OC)cc2)c2ccc(OCCN3CCCC3)cc2)cc1`, the growth was 53.5%. Work on `O=C(Nc1nc2ccccc2s1)c1ccc(F)cc1` yielded a growth of 94.1%. `Cc1[nH]c2ccccc2c1/C=N/Nc1ncnc2sc3c(c12)CCN(CC(=O)OC(C)(C)C)C3` showed a growth of 47.5%. Compound `O=S(=O)(NCCCNc1nccc(-c2[nH]c(-c3ccccc3)nc2-c2ccc(F)c(O)c2)n1)c1cccc2ccccc12` has a growth of 48.8%. `O=CN1N=C(c2ccc(Cl)cc2)CC1c1cccc(Nc2ccnc3cc(Cl)ccc23)c1` (stereo not drawn) was tested, and the growth was -0.854% (active). Compound `COC(=O)[C@H]1Cc2c([nH]c3ccccc23)[C@@H](c2cccs2)N1` has a growth of 101%. `Nc1ncnc2c1nc(N)n2C1OC(CO)C(O)C1O` (stereo not drawn) was tested, and the growth was -73.6% (active). With `COc1cccc2nc(Nc3cccc(NC(=O)c4cc(N5CCOCC5)cc(C(F)(F)F)c4)c3)ccc12` the growth was 67.3%. In the case of `CNCCCNc1nc2ccccc2c2c(=O)c3cc(F)ccc3sc12`, the growth is reported as -57.3% (active). Work on `Nc1nc(-c2cccc([N+](=O)[O-])c2)c(N=Nc2ccccc2)s1` yielded a growth of 11.5%. With `O=C(Nc1ccc(Cl)cc1F)c1ccccc1O` the growth was 6.26% (active). `O=c1c2ccccc2nc(COc2ccccc2)n1/N=C/C=C/c1ccccc1` gave a growth of 89.1%. With `CC1=C[C@@H]2c3c(c(O)c(O)c4oc5cc(O)cc(O)c5c(=O)c34)[C@@H](c3cc(O)c(O)c4oc5cc(O)cc(O)c5c(=O)c34)[C@@H]2C(C)(C)C1` the growth was -19.5% (active). With `C/C(=N\Nc1ccc(Cl)cn1)c1ccc2ccccc2n1` the growth was -20.3% (active). `COC1=CC(c2ccc[nH]2)=N/C1=C\c1[nH]c(C)c(C(=O)CCCCCCCCC(=O)O[C@H]2CC[C@H]3C4CCc5cc(O)ccc5C4CC[C@]23C)c1C` (stereo partly drawn) was tested, and the growth was 37.5%. `Cc1cc(NS(=O)(=O)c2ccc(-c3cnc(C4CC4)o3)cc2)ccc1Cl` was tested, and the growth was -6.6% (active). `COc1ccc(-c2cc(=O)oc3ccc(Cl)cc23)cc1F` was tested, and the growth was 26.5%. In the case of `O=C(CN1CCN(C(=O)c2ccccc2)CC1)Nc1ccccc1SCc1ccccc1`, the growth is reported as 56.4%.
